# L major viab: reduces viability of Leishmania major promastigotes. resazurin fluorescence viability. inhibition, % at 10 µM. 9% of 200,000 active. AID 1063; in the data active means inhibition above about 50%;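 further: promastigotes grown with compound for 44 hours at 28 °C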
# HCT116 PTEN-null: PTEN-deleted cell growth suppression; 1.2% of 140,000 active; viability, % at 10 µM; HCT116 PTEN-null viability, CellTiter-Glo, 60 h; active compounds read low;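 active means viability at or below a set limit, 4 SD under the median of all tested compounds, cut at about 3.7% in these data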;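 further: PTEN knockout HCT116 line with beta catenin targeted HCT116 as companion control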
# HCT116 bCat-KO: beta-catenin-lacking colon tumor cell growth suppression; HCT116 beta-catenin knockout viability, CellTiter-Glo, 60 h; active compounds read low; viability, % at 10 µM; 1.5% of 140,000 active; AID 818;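 active means viability at or under a set limit, the compound median less 4 SD, cut at about 6% in these data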;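 further: 0% = Hyamine 1622 control at 20 µM and 100% = untreated cell control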
# p97 inhibitor: inhibitors of human p97 ATPase | P55072 | recombinant p97 ATPase, Kinase-Glo ATP luminescence, 3 h | inhibition, % at 8 µM | 0.42% of 220,000 active | AID 1481; in the data active means inhibition above about 15%;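 further: 0% = DMSO vehicle and 100% = wells lacking enzyme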
# Target sequence (P55072 whole entry, looked up): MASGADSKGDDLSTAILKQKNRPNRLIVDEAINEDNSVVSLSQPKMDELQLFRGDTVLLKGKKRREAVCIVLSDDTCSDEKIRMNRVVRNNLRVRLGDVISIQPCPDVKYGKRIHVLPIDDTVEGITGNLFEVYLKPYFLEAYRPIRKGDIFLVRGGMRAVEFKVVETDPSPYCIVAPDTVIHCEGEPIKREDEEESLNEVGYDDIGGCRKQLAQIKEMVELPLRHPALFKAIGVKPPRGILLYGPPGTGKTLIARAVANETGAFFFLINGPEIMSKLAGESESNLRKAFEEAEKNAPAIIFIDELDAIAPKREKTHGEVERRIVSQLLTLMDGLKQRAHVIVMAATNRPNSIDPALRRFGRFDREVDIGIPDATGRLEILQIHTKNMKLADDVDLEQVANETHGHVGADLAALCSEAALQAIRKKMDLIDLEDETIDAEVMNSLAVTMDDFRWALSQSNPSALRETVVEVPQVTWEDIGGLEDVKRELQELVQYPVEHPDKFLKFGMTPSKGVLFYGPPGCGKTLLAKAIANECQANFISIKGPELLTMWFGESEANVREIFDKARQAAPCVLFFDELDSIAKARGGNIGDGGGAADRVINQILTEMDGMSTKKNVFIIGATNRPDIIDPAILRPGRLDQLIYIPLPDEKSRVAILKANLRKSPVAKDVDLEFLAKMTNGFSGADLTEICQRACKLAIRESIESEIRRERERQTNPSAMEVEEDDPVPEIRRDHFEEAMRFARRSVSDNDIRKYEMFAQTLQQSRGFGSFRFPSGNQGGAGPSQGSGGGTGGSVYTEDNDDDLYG
# Insulin prom inh: TRM-6 insulin promoter activity inhibition; TRM-6 cells (human fetal islet line), insulin promoter-eGFP reporter, imaging; reporter expression induced with tamoxifen; AID 1273; inhibition, % at 2 µM; 0.9% of 130,000 active;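 active means inhibition above the mean plus 3 SD, with well images judged a real hit on visual review, cut at about 60% in these data, passing the limit was not always enough; inconclusive means inhibition over the cutoff but images rejected on review; inactive means inhibition not above the cutoff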
# ROMK primary: human ROMK K+ channel modulation, primary screen. P48048. Tet-inducible ROMK, thallium flux fluorescence; actives lie on both sides. B-score at 10 µM. 2% of 130,000 active. AID 1918;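 active means signal ratio slope over the read window, or its plate-corrected B-score, at least 3 SD from the plate mean, either direction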;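 further: B-score of the F/F0 ratio slope over 7 to 12 s after thallium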
# ROMK hit retest: retested hit modulating human ROMK potassium channel | shares compounds with ROMK primary | ROMK thallium flux, fluorescence ratio; active compounds read low | normalized thallium flux (F/F0 slope) at 10 µM | 54% of 3,000 active;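 active means Flux at 10 µM at least 3 SD below or above vehicle control mean in one or both replicates; inconclusive means no clear call, values can overlap the other calls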
# * marks the source's active call; other numbers are inactive results; ? = inconclusive; / = no result shown. An excerpt weighted towards active compounds, which were near 10% of everything screened.
SMILES,L major viab,HCT116 PTEN-null,HCT116 bCat-KO,p97 inhibitor,Insulin prom inh,ROMK primary,ROMK hit retest
Cc1ccc(CNc2nc(Cl)c(C#N)s2)cc1,2.4,/,/,3.8,/,1.12*,0.0811
Cc1ccc(N2C(=O)CSC2c2cccnc2)c(Cl)c1 (centres undefined),/,/,/,5.3,/,0.74,/
CCOc1ccc(CN(C)CC(=O)NCc2ccccc2)cc1,/,/,/,6.7,/,/,/
CCc1ccc2[nH]c(=O)c(CN(Cc3ccccc3OC)C(=O)Nc3ccccc3OC)cc2c1,16.1,64.7,67.7,2.4,11.4,0.96*,0.0804
COc1ccc(C(=O)OCC(=O)NC(=O)NC(C)C)cc1OC,-0.7,/,/,-2.9,/,-0.304,/
CN(C)c1ccc(/C=C/c2cccc[n+]2[O-])cc1,/,/,/,9.4,/,-4.41*,0.0539*
C#CCN(C)Cc1ccccc1,-7.4,93.1,97.8,-2.4,22.7,/,/
Cc1ccccc1CNc1nnnn1C,-6.5,/,/,1.0,/,0.308,/
COCCNC(=O)Cn1cc(S(=O)(=O)N2CCN(c3ccccc3F)CC2)c2ccccc2c1=O,-13.9,/,/,-1.7,/,-2.3*,0.075
O=C1OC(OC2CCCCC2)(c2ccccc2)c2ccccc21 (centres undefined),5.2,72.9,74.3,0.7,/,/,/
C=CCc1cccc2cc(C(=O)NC(C)(C)C)c(=O)oc12,-3.1,90.6,94.8,-0.3,-5.6,7.42*,0.0718
Cc1ccnc(NC2OC(=O)c3ccccc32)c1 (centres undefined),-3.8,94.8,99.3,-0.7,10.7,0.449,/
CC(CCc1ccccc1)NC(=O)CN1CCN(c2ccccc2)CC1 (centres undefined),6.8,/,/,-0.4,/,-2.88*,0.0614*
NC(=O)C1CCN(CC(=O)Nc2ccccc2Sc2ccccc2)CC1,3.5,97.2,96.2,1.2,9.4,/,0.0678*
CC1CC(=O)N(CC(=O)N2CCCC2)c2ccccc2S1 (centres undefined),-5.2,101.1,101.6,-0.2,/,0.154,/
c1ccc2c(c1)COC(CNC1CCCCC1)OC2,-7.3,/,/,8.5,/,-0.434,/
O=C(Nc1c(C(=O)O)[nH]c2ccc(F)cc12)c1cccc(C(F)(F)F)c1,/,/,/,3.5,/,/,/
CCOC(CNC(=O)Cn1nc(C)c2ccccc21)OCC,-6.2,/,/,4.3,/,-0.334,/
Cc1cccn2c(=O)c3cc(C(=O)NCCN4CCOCC4)c(=N)n(CCc4ccccc4)c3nc12,66.2*,24.8,27.2,-3.0,60.0,-2.84*,0.0625*
O=C(CCC1CCCCC1)NNC(=O)NC12CC3CC(CC(C3)C1)C2,12.9,101.2,92.7,-3.0,8.5,-3.09*,0.0706
CC(C)OCCCNC(=O)NC(=O)c1ccc(Cl)cc1,-5.1,/,/,5.5,/,0.498,/
CCn1cnc2sc(C(=O)Oc3cccc(C)c3)c(C)c2c1=O,40.9,/,/,-2.1,-6.2,-0.00379,/
O=C(COc1ccc(Cl)cc1[N+](=O)[O-])N1CCCCCC1,2.5,/,/,1.9,/,-1.79*,?
COc1ccc(C(C#N)Nc2ccccc2)cc1 (centres undefined),-0.7,93.7,96.0,6.3,22.2,-0.158,/
Cc1cccc(Nc2nc(NCCCN3CCOCC3)nc(N)c2[N+](=O)[O-])c1,48.0,62.3,56.0,-0.9,32.3,-0.363,/
SMILES,L major viab,HCT116 PTEN-null,HCT116 bCat-KO,p97 inhibitor,Insulin prom inh,ROMK primary,ROMK hit retest
CC1(C)CC(=O)C(=Cc2cn(CCC#N)nc2-c2ccc(Cl)cc2)C(=O)C1,0.0,98.1,99.3,0.5,/,-0.492,/
Oc1ccc(Br)cc1/C=N/Nc1ncc(-c2ccccc2)cn1,-8.7,/,/,1.7,/,-0.182,/
N=c1c2c(-c3ccccc3)c(-c3ccccc3)n(Cc3ccco3)c2ncn1CCCO,/,/,/,-4.0,/,/,/
COC(=O)CCSCC(=O)N1N=C(c2ccc(Br)cc2)CC1c1cccc(OC)c1OC (centres undefined),10.3,/,/,-5.9,-386.7,0.219,/
CC(=O)Nc1ccc(/C=C/c2ccc3c([N+](=O)[O-])cccc3n2)cc1,1.3,/,/,-7.0,/,0.697,/
CN(c1ccccc1)S(=O)(=O)c1cccc(C(=O)Nc2nn[nH]n2)c1,/,/,/,11.6,/,/,/
CC(C)C(=O)Nc1ncc(C(F)(F)F)cc1Cl,-4.0,97.2,93.3,5.1,25.6,/,/
Cc1ccc(N=Cc2cc(Br)cc(Cl)c2O)cc1,-4.1,/,/,2.5,/,3.44*,0.101*
COc1ccc(NC(=O)CCN2CCN(S(=O)(=O)c3cc(Cl)ccc3OC)CC2)cc1,81.7*,104.5,100.0,-4.4,7.7,-3.34*,0.0607*
O=C(Nc1ccc2c(c1)nc1n2CCN(C2CCCCC2)C1)NC1CCCCC1,-1.6,103.3,88.8,4.6,/,-3.1*,0.0418*
COc1ccc(NC(=S)Nc2ccccc2)cc1,/,/,/,7.1,/,/,/
O=S1(=O)CCN2N=C(C3CC3)SC2=N1,-5.8,/,/,4.7,/,-0.621,/
Cc1ccccc1N(CC(=O)NC1CCCC1)C(=O)c1csnn1,-3.5,/,/,4.6,/,1.26*,?
CC(CSc1nc2ccccc2s1)Cn1c(N2CCCC2)nc2c1c(=O)[nH]c(=O)n2C (centres undefined),52.5*,61.4,72.3,0.8,/,-3.07*,0.0599*
Cc1ccc(Nc2nnc(SCC(=O)Nc3ccc(S(=O)(=O)N4CCOCC4)cc3)s2)cc1,40.1,84.9,84.5,-0.4,21.4,/,/
Cn1c(=O)n(C)c2cc(NS(=O)(=O)c3ccc4c(c3)CCCC4)ccc21,33.1,39.0,47.5,-7.9,6.5,-2.03*,?
CC(=O)Nc1c(S(=O)(=O)c2ccccc2)c2nc3ccccc3nc2n1Cc1ccccc1,-2.0,103.4,101.1,-4.5,-113.3,/,/
Oc1ccc2cc(Br)ccc2c1CN1CCCC1,0.2,/,/,3.4,-40.0,-0.523,0.0638*
Cn1c(=O)c(=O)n(C)c2cc(S(=O)(=O)N3CCCC3C(=O)NCc3cccnc3)ccc21 (centres undefined),/,/,/,6.8,/,/,/
CCN(CC)CCOC(=O)c1ccc(NC(=O)CNC(=O)C2CCCCC2)cc1,-5.7,101.8,89.5,-2.1,-28.1,/,/
CC(C)(C)c1ccc(N2C(=N)SCC2=O)cc1,/,/,/,-0.9,/,-9.34*,0.0415*
O=C(Cn1ncc2c3ccccc3n(Cc3ccc(F)cc3)c2c1=O)N1CCN(c2ncccn2)CC1,28.6,81.3,92.0,-1.2,-36.7,-2.87*,0.0673*
c1ccc(C2=Nn3c(nnc3-c3ccccn3)SC2)cc1,-1.1,104.3,92.5,-0.1,/,1.25,/
O=C(NNC(=S)Nc1ccc(Br)cc1Cl)c1ccncc1,-8.5,90.1,84.5,1.7,32.4,5.99*,0.109*
CCCC(C(=O)NC1CCCC1)N(Cc1cccs1)C(=O)c1snc(C(N)=O)c1N (centres undefined),7.0,85.1,79.9,1.2,/,/,0.0748

# Bioassay records deposited in PubChem by several laboratories.
